Laboratory results from PubChem BioAssay (NCI).
About 83,000 compounds went through this panel and 20% of them were active in at least one assay; those are over-represented in the sample as a whole.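 Compound tested at a single concentration for 48 hours in 96-well plates; a percent growth value below 10 was scored as active.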 A number with no mark means an inactive call. Calls of active or inactive are those of the source.

What follows are compounds tested on SW-620 colon (assay: NCI-60 one-dose screen, 48 h (100 = growth as untreated, 0 = no growth, -100 = all killed)). Conditions: 10 µM unless noted.

| SMILES | growth |
| --- | --- |
| CC(=O)NC(C)(C)C(=O)N1CCC[C@H]1C(=O)NC(C)(C)C(=O)N[C@@H](C)C(=O)NC(C)(C)C(=O)NC(C)(C)C(=O)N[C@@H](CCC(N)=O)C(=O)NC(C)(C)C(=O)N[C@H](C(=O)NC(C)(C)C(=O)NCC(=O)N[C@@H](CC(C)C)C(=O)NC(C)(C)C(=O)N1CCC[C@H]1C(=O)N[C@H](C(=O)NC(C)(C)C(=O)NC(C)(C)C(=O)N[C@@H](CCC(N)=O)C(=O)N[C@@H](CCC(N)=O)C(=O)N[C@H](CO)Cc1ccccc1)C(C)C)C(C)C | 45.5% [4.25 µM] |
| NC(=S)N/N=C(/C=C/c1cn(-c2ccccc2)nc1-c1ccc(Cl)cc1)c1cc2ccccc2oc1=O | 29.6% |
| Cc1ccc(/C=C/c2nn3c(-c4ccco4)nnc3s2)cc1 | 102% |
| COCCOc1ccc(-c2csc(NC(C)=O)n2)cc1NS(=O)(=O)c1cccc2c(N(C)C)cccc12 | 111% |
| COc1cc2cc(Oc3ccc(NC(=O)c4cccc(C(F)(F)F)c4)cc3)c(C)nc2cc1OCCN(C)C | 79.5% |
| C=C(C)[C@@H]1CC[C@]2(COS(C)(=O)=O)CC[C@]3(C)[C@H](CC[C@@H]4[C@@]5(C)CCCNC(C)(C)[C@@H]5CC[C@]43C)[C@@H]12 | 4.87% (active) |
| NC(=O)C(=Cc1ccc(Cl)cc1)C(N)=O | 52.2% |
| CCc1ccc(NC(=O)N[C@@H](Cc2cccc(F)c2)C(=O)N[C@@H]2C(=O)N3CCC[C@H]3C(=O)N3CCCC[C@H]3C(=O)N[C@@H](C)C(=O)N3C[C@H](C)C[C@H]3C(=O)O[C@H]2C)c(F)c1 | 34.4% |
| O=C1c2cc(Br)ccc2-n2c1nc1cc(Br)ccc1c2=O | 68% |
| C/C=C/[C@@H]1C=C[C@@H]2C[C@H](C)CC[C@H]2[C@]1(C)/C(O)=C1/C(=O)[C@H](CO)N(C)C1=O | 52.5% |
| CCOC(=O)c1ccc(N/C=C/C(=O)c2ccccc2)cc1 | 100% |
| CC(=O)C1=NN(c2ccc(Cl)cc2)C(=O)CN1C | 106% |
| CCn1c2ccc(/C=N/OCCCN(C)C)cc2c2cc(/C=N/OCCCN(C)C)ccc21 | -47.3% (active) |
| Cc1ccc(C2CC(c3ccc(Nc4nc(NCCO)nc(Nc5ccc(Cl)cc5)n4)cc3)=Nc3c(N)nc(N)nc3N2)cc1 (centres undefined) | -88.9% (active) |
| Cn1ccnc1C(=O)/C=C/c1ccc(C(=O)Nc2ccc(NC(=O)CCNC(=O)c3csc(Br)n3)cc2)cc1 | 14.1% |
| COc1cc(/C=N/n2cnc3oc(-c4ccccc4)cc3c2=N)cc(CN2CCCC2)c1O | -59.4% (active) |
| Cn1cc(-c2nn3c(=O)cc(-c4ccccc4)nc3s2)c2cc(F)ccc21 | 41.9% |
| CCNC(=NCCCN(C)C)N/C(N)=N/c1nc2ccccc2s1 | 103% |
| CS(=O)(=O)c1ccc2c(c1)c1c(n2S(=O)(=O)c2ccc(Cl)cc2)CCCC1 | 9.36% (active) |
| O=C(CSc1nnc(-c2ccc(Cl)cc2)n1-c1ccccc1)Nc1ccc(F)cc1 | 82.3% |

| SMILES | growth |
| --- | --- |
| O=[N+]([O-])c1ccc(-c2nnc(SCc3ccc(O)c4ncccc34)n2-c2ccccc2)cc1 | 18.6% |
| COc1cc2c3c(n(CCCN4CCC[C@H]4C(N)=O)c(=O)c2cc1OC)-c1cc2c(cc1C3=O)OCO2 | 19.7% |
| O=C1[C@@H]2Cc3c([nH]c4ccccc34)[C@H](c3c(Cl)cccc3Cl)N2C(=O)CN1C1CCN(Cc2ccccc2)CC1 | 10.6% |
| COc1ccc(C(=O)c2c(N)c(C#N)cn2-c2cccc(OC)c2)cc1 | 9.11% (active) |
| Nc1ccc(-c2nnc(SCc3ccc(O)c4ncccc34)o2)cc1 | 5.51% (active) |
| C/C(=N/Nc1nc(N/N=C(/C)c2ccc([N+](=O)[O-])cc2)nc(N2CCOCC2)n1)c1ccc([N+](=O)[O-])cc1 | 95.5% |
| O=C1c2c(O)cc(O)cc2O[C@@H](c2ccc(O)cc2)[C@@H]1c1c(O)cc(O)c2c(=O)cc(-c3ccc(O)c(O)c3)oc12 | 107% |
| COc1ccc2c(c1)oc1c3[nH]c4ccccc4c3c3c(c21)C(=O)N(O)C3=O | 34.3% |
| COc1cc2c3c(n(CCCNC4CCCCC4)c(=O)c2cc1OC)-c1cc2c(cc1C3=O)OCO2 | -76.8% (active) |
| C=CCn1c(SCC(=O)Nc2cccc(C(=O)/C=C/c3cc(OC)c(OC)c(OC)c3)c2)nc2ccccc2c1=O | 3.18% (active) |
| O=C1c2c(c3c4cc(O)ccc4oc3c3[nH]c4ccccc4c23)C(=O)N1O | 4.5% (active) |
| COC(=O)c1nc(-c2ccc(C)cc2)oc1S(=O)(=O)N1CCN(c2oc(-c3ccccc3)nc2C#N)CC1 | 99.5% |
| COc1ccc(-c2nnc(SCc3ccc(O)c4ncccc34)n2-c2ccccc2)cc1 | 12.7% |
| Oc1ccccc1/C=N/Nc1nc(N/N=C/c2ccccc2O)nc(N2CCOCC2)n1 | 38.5% |
| NS(=O)(=O)c1ccc(-n2cc(CC=O)nn2)cc1 | 109% |
| O=C(Cn1cc(CN2C(=O)c3ccc([N+](=O)[O-])cc3C2=O)nn1)Nc1ccc(F)cc1Cl | 99.6% |
| C/C=C/C=C1\C[C@H]2CO[C@H](O2)C1=O | 69.1% |
| O=C(COc1ccc(/C=C2\SC(=O)NC2=O)cc1)Nc1ccc(C(=O)/C=C/c2cc3ccccc3nc2Cl)cc1 | 88.7% |
| O=c1oc2ccc(-c3ccc(F)cc3F)cc2c(=O)n1-c1ccc(F)c(F)c1 | 12.7% |
